This is part of a sample that, as a whole, favours compounds with a hit. Of some 79,000 tested, about 15% had one in any assay. Activity calls are given as the source filed them. Cut-off read from the data, not from the text of the source: active = growth inhibition above about 70%; inactive = the rest.
Tests used:
[1] = NCI Yeast Anticancer Drug Screen. Data for the rad50 strain (AID 155);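 note: 0% = growth of vehicle-only cultures of the same strain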; conditions: S. cerevisiae rad50 strain growth inhibition, stronger effect = higher value
Procedure, shortened: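 DNA repair mutant yeast, compound exposure, growth read-out; inhibition is taken relative to vehicle.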

[2] = NCI Yeast Anticancer Drug Screen. Data for the mec2-1 strain (AID 157); conditions: S. cerevisiae mec2-1 strain, stronger effect = higher value
Procedure, shortened: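 Vehicle-treated cultures served as reference for growth inhibition of compound-exposed mec2-1 yeast.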

[3] = NCI Yeast Anticancer Drug Screen. Data for the sgs1 mgt1 strain (AID 161);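 note: 0% = growth of cultures given vehicle only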; conditions: S. cerevisiae sgs1 mgt1 strain, stronger effect = higher value
Procedure, shortened: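 Test agents were incubated with a DNA-repair-mutant yeast strain. Growth was then read and compared against vehicle-treated controls.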

[4] = NCI Yeast Anticancer Drug Screen. Data for the cln2 rad14 strain (AID 165);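 note: 0% = growth equal to vehicle treated cultures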; conditions: S. cerevisiae cln2 rad14 strain, stronger effect = higher value
Procedure, shortened: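 Each compound was tested on cln2 rad14 yeast. Inhibition of growth was calculated against vehicle-exposed controls.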

[5] = NCI Yeast Anticancer Drug Screen. Data for the bub3 strain (AID 167); conditions: S. cerevisiae bub3 mutant strain, stronger effect = higher value
Procedure, shortened: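 In this screen, a yeast mutant lacking normal mitotic checkpoint function is challenged with compound. Relative growth versus vehicle gives the inhibition value.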

[6] = NCI Yeast Anticancer Drug Screen. Data for the mlh1 rad18 strain (AID 175); conditions: S. cerevisiae mlh1 rad18 strain growth inhibition, stronger effect = higher value
Procedure, shortened: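 Vehicle-treated cultures served as the reference for growth inhibition in a yeast strain carrying DNA damage repair alterations exposed to each compound.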

[7] = at 5.0 µM (retest, dose inferred, filed as 0.5)
[8] = at 50.0 µM (retest, dose inferred, filed as 5.0)

Measured: growth inhibition

O=C1C=C(c2ccccc2)OC1(Nc1ccccc1)c1ccccc1 (configuration not stated)
active: [1]; at 50.0 µM 71.7% | [3]; at 50.0 µM 76.4% | [5]; at 50.0 µM 72.8%
inactive: [1]; [7] 4% | [1]; [8] 60% | [2]; [7] 4% | [2]; [8] 65% | [2]; at 50.0 µM 56.6% | [3]; [7] 2% | [3]; [8] 62% | [4]; [7] 9% | [4]; [8] 53% | [4]; at 50.0 µM 45.2% | [5]; [7] 11% | [5]; [8] 62% | [6]; [7] 9% | [6]; [8] 67% | [6]; at 50.0 µM 59.9%

O=C(CCl)N1CCN(C(c2ccccc2)c2ccccc2)CC1
active: [1]; [8] 96% | [1]; at 50.0 µM 95% | [2]; [8] 95% | [2]; at 50.0 µM 85.8% | [3]; [8] 97% | [3]; at 50.0 µM 97.8% | [4]; [8] 91% | [4]; at 50.0 µM 81.2% | [5]; [8] 97% | [5]; at 50.0 µM 95.5% | [6]; [8] 97% | [6]; at 50.0 µM 97.5%
inactive: [1]; [7] 6% | [2]; [7] 12% | [3]; [7] 9% | [4]; [7] 12% | [5]; [7] 13% | [6]; [7] 15%

CC(C)(Oc1ccc(-c2cccc3ccccc23)cc1)C(=O)O
inactive: [1]; [7] 9% | [1]; [8] 42% | [1]; at 50.0 µM 58.3% | [2]; [7] 5% | [2]; [8] 51% | [2]; at 50.0 µM 13.7% | [3]; [7] 6% | [3]; [8] 49% | [3]; at 50.0 µM 29.4% | [4]; [7] -6% | [4]; [8] 54% | [5]; [7] 13% | [5]; [8] 54% | [5]; at 50.0 µM 67.8% | [6]; [7] -6% | [6]; [8] 49% | [6]; at 50.0 µM 28.8%
active: [4]; at 50.0 µM 70.5%

Cc1ccc(SCN2CCCCC2)cc1 (tested in a mixture with another compound)
inactive: [1]; [7] 21% | [1]; [8] 29% | [1]; at 50.0 µM 62% | [2]; [7] 1% | [2]; [8] 2% | [2]; at 50.0 µM 12.6% | [3]; [7] 23% | [3]; [8] 22% | [3]; at 50.0 µM 35.9% | [4]; [7] -10% | [4]; [8] 18% | [4]; at 50.0 µM 0.35% | [5]; [7] -9% | [5]; [8] 4% | [5]; at 50.0 µM 1.2% | [6]; [7] 20% | [6]; [8] 44%
active: [6]; at 50.0 µM 75.2%

COc1cc(C2C=C(c3ccccc3)Oc3cc4c(cc32)OCO4)cc(OC)c1OC (configuration not stated)
inactive: [1]; [7] 8% | [1]; [8] 21% | [1]; at 50.0 µM -30.1% | [2]; [7] -11% | [2]; [8] 16% | [2]; at 50.0 µM -39.9% | [3]; [7] -13% | [3]; [8] 25% | [3]; at 50.0 µM -7.8% | [4]; [7] -10% | [4]; [8] 27% | [4]; at 50.0 µM -5.3% | [5]; [7] -33% | [5]; [8] 38% | [5]; at 50.0 µM 11.9% | [6]; [7] 1% | [6]; [8] 23% | [6]; at 50.0 µM 3.4%

C/C(=N\NC(=S)Nc1ccc(S(N)(=O)=O)cc1)c1ccccn1
active: [3]; [8] 84% | [5]; [8] 84% | [6]; [8] 70%
inactive: [1]; [7] 33% | [1]; [8] 64% | [1]; at 50.0 µM 63.5% | [2]; [7] 25% | [2]; [8] 65% | [2]; at 50.0 µM 42.8% | [3]; [7] 34% | [3]; at 50.0 µM 28.9% | [4]; [7] 20% | [4]; [8] 67% | [4]; at 50.0 µM 24.5% | [5]; [7] 41% | [5]; at 50.0 µM 37.6% | [6]; [7] 39% | [6]; at 50.0 µM 64%

CN1CCN(CCSC2Cc3cc(Cl)ccc3Sc3ccccc32)CC1 (configuration not stated)
inactive: [1]; [7] 29% | [1]; [8] 29% | [2]; [7] 5% | [2]; [8] 5% | [3]; [7] 19% | [3]; [8] 19% | [4]; [7] 1% | [4]; [8] 1% | [5]; [7] 16% | [5]; [8] 16% | [6]; [7] 29% | [6]; [8] 29%
active: [1]; at 50.0 µM 93% | [2]; at 50.0 µM 91.8% | [3]; at 50.0 µM 92% | [4]; at 50.0 µM 91.6% | [5]; at 50.0 µM 93.8% | [6]; at 50.0 µM 92.5%

O=NN(CCCl)C(=O)Oc1ccc(OC(=O)N(CCCl)N=O)cc1
active: [1]; [7] 87% | [1]; [8] 92% | [2]; [7] 86% | [2]; [8] 99% | [2]; at 50.0 µM 91% | [3]; [7] 93% | [3]; [8] 99% | [3]; at 50.0 µM 90.2% | [4]; [8] 90% | [4]; at 50.0 µM 83.5% | [5]; [8] 93% | [5]; at 50.0 µM 84.5% | [6]; [7] 96% | [6]; [8] 97% | [6]; at 50.0 µM 90.6%
inactive: [1]; at 50.0 µM 59.6% | [4]; [7] 53% | [5]; [7] 56%

CCCCCCCCCCCC[S+](C)C
active: [2]; [8] 80% | [2]; at 50.0 µM 78.3% | [3]; [8] 83% | [3]; at 50.0 µM 89.5% | [5]; [8] 74% | [5]; at 50.0 µM 90.2% | [6]; [8] 76%
inactive: [1]; [7] 31% | [1]; [8] 52% | [1]; at 50.0 µM 44.9% | [2]; [7] 23% | [3]; [7] 36% | [4]; [7] 17% | [4]; [8] 26% | [4]; at 50.0 µM 41% | [5]; [7] 41% | [6]; [7] 30% | [6]; at 50.0 µM 6.8%
